# Assay results as given in ChEMBL document CHEMBL4513135, “CO-ADD screening of IQOG CSIS (Spain) compounds”.
# Entries with a potency or affinity are not part of this list.
# Tests used:
# Klebsiella pneumoniae = settings: Concentration 32 ug.mL-1; ASSAY_TEST Inhibition of Bacterial Growth; detection method Absorption (OD600); MEDIA CAMHB; plate type 384well; NBS; CORNING #3640; time 18 hr
# Candida albicans = settings: 32 ug/mL
# Cryptococcus neoformans = settings: Concentration 32 ug.mL-1; ASSAY_TEST Inhibition of Fungal Growth; detection method Resazurin; Absorption (OD600-OD570); plate type 384well; NBS; CORNING #3640
SMILES,Inhibition (Klebsiella pneumoniae),Inhibition (Candida albicans),Inhibition (Cryptococcus neoformans)
O=C1SC(SCc2ccccc2)=NC1=Cc1cccc(OCc2ccccc2)c1,-15.18%,0.84%,-8.61%
CC1=C(CO)C(c2ccc(C#N)cc2)C(C#N)=C(N)O1 (configuration not stated),10.02%,5.46%,-8.41%
COC(=O)C1(NC(=O)c2ccccc2)CC1c1ccccc1 (configuration not stated),3.5%,0.07%,-1.1%
CC(=O)N1CC(=O)NC1=S,17.26%,1.1%,1.05%
Cc1ccc(CNNC(=O)c2c[nH]c3ccccc23)cc1,5.46%,-1.04%,-5.03%
N#Cc1cc(C#N)c(NCCO)nc1N,12.5%,1.22%,-17.78%
Cn1c(C(=O)NCc2ccccc2)cc2cc(OCCCC3CCN(Cc4ccccc4)CC3)ccc21,8.4%,1.62%,-77.02%
CCOC(=O)CCc1c[nH]c2ccccc12,-13.33%,5.29%,-6.58%
CN(N=O)C(=O)NC1(C(=O)O)CC1c1ccccc1 (configuration not stated),23.72%,1.7%,-0.92%
